Y pestis TopoI = Yersinia pestis topoisomerase I inhibitors, primary screen, biochemical, cleavage product accumulation, plate reader, single point. DNA topoisomerase I (Yersinia pestis CO92). Y. pestis Topo-I cleavage product accumulation. activity, % at 10 µM. 360,000 compounds, 0.064% hits. AID 504884, 2011; in the data active = activity above about 50%, passing the limit was not always enough
PfHsp40 rescue = rescue of yeast from PfHsp40 toxicity, primary screen, S. cerevisiae, ATP luminescence; S. cerevisiae expressing PfHsp40, growth rescue; 340,000 compounds, 0.68% hits; AID 504582, 2011; growth rescue, % at 12.5 µM; in the data active = growth rescue above about 28%, passing the limit was not always enough;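 also: yeast W303a lacking pdr1 and pdr3 grown in galactose medium; growth measured after three days at 30 °C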
PrP UTR inh = inhibition of PrP 5' UTR reporter expression; AID 488862, 2010; inhibition, % (no concentration beside the values); cell-based PrP 5' UTR mRNA reporter, plate reader; 340,000 compounds, 0.35% hits; in the data active = inhibition above about 52%
CCHFV vOTU inh = CCHFV vOTU protease inhibitors, primary screen, biochemical, Pep-AMC substrate, fluorescence; Crimean-Congo hemorrhagic fever virus L polyprotein viral ovarian tumor (vOTU) protease …; inhibition, % at 11.5 µM; 370,000 compounds, 0.55% hits; AID 651958, 2012; in the data active = inhibition above about 30%
PrPC TRFRET = inhibitors of human cell surface prion protein PrPC, primary screen, cell-based, TR-FRET. TR-FRET read-out. inhibition, % at 13.8 µM. 370,000 compounds, 0.43% hits; in the data active = inhibition above about 24%
BJeLR viability = MLPCN primary cell-based screen for lethality selective to Ras in HRASV12 cells | BJeLR (HRASV12) viability, CellTiter-Glo ATP luminescence, 48 h | inhibition, % (test concentration not listed) | 300,000 compounds, 0.17% hits | AID 1554, 2009; in the data active = inhibition above about 50%
PrP UTR cherry = prion 5' UTR mRNA inhibition, cherry-pick retest; cell-based prion protein 5' UTR reporter, plate reader; AID 504592, 2011; 1,100 compounds, 48% hits; shares compounds with PrP UTR inh; inhibition, % at 2.5 µM; in the data active = inhibition above about 54%
Large screens that a line does not name were inactive (follow-up assays come after a bar, where shown); ! = not confirmed by another sample. Shown are actives, neighbours in structure and some others; about 2% of the full set was active somewhere.

CCn1c(SCC(=O)NN=Cc2c[nH]c3ccccc23)nc2ccccc21	none (no result: Y pestis TopoI, PfHsp40 rescue, PrP UTR inh, BJeLR viability)
O=C(OCc1cn(Cc2cccc(Cl)c2)nn1)N1CCOCC1	none (no result: Y pestis TopoI, PfHsp40 rescue, PrP UTR inh, BJeLR viability)
CC1CCc2sc(-c3n[nH]c(=S)o3)cc2C1 (stereo not drawn)	PfHsp40 rescue 330
CC(=O)c1coc2c1cc(O)c1ccccc12	none
COC(=O)c1ccc(CCc2cc(O)c(Br)cc2O)cc1	PrP UTR inh 86.8 (no result: BJeLR viability) | PrP UTR cherry inactive
N/C(=N\OCc1ccc([N+](=O)[O-])cc1)c1ccccn1	PrP UTR inh 85.2 (no result: Y pestis TopoI, CCHFV vOTU inh, PrPC TRFRET) | PrP UTR cherry 79.9
Cn1cnc2nc[nH]c2c1=O	PrP UTR inh 55 (no result: BJeLR viability) | PrP UTR cherry inactive
COCc1cc(N2CCN(C(=O)OC(C)(C)C)C[C@H]2C)ccc1N1CCN(Cc2ccccc2)[C@H](C)C1	none (no result: Y pestis TopoI, PfHsp40 rescue, PrP UTR inh, BJeLR viability)
CC1CC(C)CN(C(=O)C2CCN(c3cncnc3)CC2)C1 (stereo not drawn)	none (no result: Y pestis TopoI, PfHsp40 rescue, PrP UTR inh, BJeLR viability)
Cc1ccccc1NC(=O)[C@H]1CC(=O)O[C@@H]1c1ccccc1	none (no result: Y pestis TopoI, PfHsp40 rescue, PrP UTR inh, BJeLR viability)
Cc1c(C(=O)OC2CCCC2)[nH]c2c1C(=O)CC(c1ccco1)C2 (stereo not drawn)	PrP UTR inh 61 | PrP UTR cherry 73
COc1ccc(Br)cc1C=NNC(=O)c1ccncc1	none (no result: Y pestis TopoI, PfHsp40 rescue, PrP UTR inh, BJeLR viability)
Cc1cc(C(=O)N/N=C/c2cc(Br)cc([N+](=O)[O-])c2O)c2ccccc2n1	PfHsp40 rescue 184
CCOC(=O)CC/C(C)=N\N=C1\SC(CC(=O)O)C(=O)N1c1ccccc1 (stereo not drawn)	PrP UTR inh 84.9 | PrP UTR cherry inactive
CCOc1ccc(/C=C2\SC(=S)N(CCC(=O)O)C2=O)cc1	PrP UTR inh 68.4 | PrP UTR cherry 71.2
COc1cc(CN(C)C(=O)C2CCN(S(=O)(=O)c3cccs3)CC2)ccc1OC(F)F	none (no result: BJeLR viability)
CC(C)COC(=O)c1cccc2c1-c1ccccc1/C2=N\O	PfHsp40 rescue inconclusive
Cc1ccc(O)c(-c2cc(-c3ccccc3C)[nH]n2)c1	PfHsp40 rescue 322
O=S1(=O)c2c(cccc2N2CC[C@H](O)C2)O[C@H]2CCN1C2	none (no result: Y pestis TopoI, PfHsp40 rescue, PrP UTR inh, BJeLR viability)
CCOc1ccc2nc(NC(=O)c3ccccn3)sc2c1	PrP UTR inh 63.4 | PrP UTR cherry inactive
O=C(O)c1nn(CCOc2cccc(Br)c2)c(=O)c2ccccc12	Y pestis TopoI 52
COP1(=O)CCOCC[C@H](CC(C)C)NC(=O)[C@H](CC(C)C)N1 (stereo partly drawn)	none (no result: Y pestis TopoI, PfHsp40 rescue, PrP UTR inh, CCHFV vOTU inh, BJeLR viability)
CC(C)(C)OC(=O)NCc1cc2c(cc1/C=C/S(=O)(=O)NC1CCCC1)OCO2	none (no result: Y pestis TopoI, PfHsp40 rescue, PrP UTR inh, BJeLR viability)
O=C(NCCc1ccc(F)cc1)c1cc2ccccn2n1	none (no result: Y pestis TopoI, PfHsp40 rescue, PrP UTR inh, BJeLR viability)
CC(C)CNC(=O)OCc1cn(Cc2cccc(F)c2)nn1	none (no result: Y pestis TopoI, PfHsp40 rescue, PrP UTR inh, BJeLR viability)
CCN1C=C(C(=O)c2ccccc2)C(=O)CC1	PrP UTR inh 60.5 (no result: BJeLR viability) | PrP UTR cherry inactive
COc1ccc(Br)c(C(=O)NC2CCCC2)c1	none
CCCCCCn1c(=O)c(C(=O)Nc2ncccc2C)c(O)c2ccccc21	PfHsp40 rescue 145.0
Cc1[nH]oc(=O)c1N=Nc1ccccc1	none
c1ccc(Cn2cc(-c3cccnc3)cn2)cc1	PfHsp40 rescue 553 (no result: BJeLR viability)
Cc1ccc(CN2C(=O)CCC2C(=O)NCc2ccc(F)cc2)cc1 (stereo not drawn)	PfHsp40 rescue 63
CCOC(=O)NC(=O)/C(C#N)=N/Nc1c(F)cccc1F	PrP UTR inh 61 | PrP UTR cherry inactive
COCCCn1c(=NC(=O)c2ccccc2)c(C#N)cc2c(=O)n3cccc(C)c3nc21	PrP UTR inh 66.3 | PrP UTR cherry inactive
COC(=O)C1=C(C)N(C)C(=NCc2ccc3c(c2)OCO3)NC1c1cccc(Cl)c1 (stereo not drawn)	none (no result: Y pestis TopoI, PfHsp40 rescue, PrP UTR inh, BJeLR viability)
O=S(=O)(N[C@@H]1CCCC[C@@H]1N1CCOCC1)c1ccc(Cl)cc1	none (no result: Y pestis TopoI, PfHsp40 rescue, PrP UTR inh, CCHFV vOTU inh, BJeLR viability)
COc1ccc(NC(=O)Cc2ccc(Cl)c(Cl)c2)cn1	none
Cc1ccc2oc(/N=C(\N)NC(=O)C(C)(C)C)nc2c1	PrP UTR inh 90.5 | PrP UTR cherry 84.9
CC(=O)c1ccc(NC(=O)CO/N=C(\C)c2cccs2)cc1	none
Cc1csc(NC(=O)c2cn3ccccc3n2)n1	PrP UTR inh 75.9 | PrP UTR cherry inconclusive
O=C(O)C[C@H](O)C[C@H](O)/C=C/c1c(C2CC2)nc2ccccc2c1-c1ccc(F)cc1	BJeLR viability 53 (no result: Y pestis TopoI, PfHsp40 rescue, PrP UTR inh, CCHFV vOTU inh, PrPC TRFRET)
Cc1ccc(/C=C2\SC(=S)N(CCCC(=O)NNC(=O)c3ccccc3O)C2=O)cc1	PrP UTR inh 52.8 | PrP UTR cherry 75.0
COc1ccc(C(=O)C2(C(=O)NCc3ccccc3)CC(c3ccccn3)=NO2)cc1 (stereo not drawn)	none (no result: Y pestis TopoI, PfHsp40 rescue, PrP UTR inh, BJeLR viability)
CCCCN(C)S(=O)(=O)c1ccc2[nH]c(=O)oc2c1	none (no result: Y pestis TopoI, PfHsp40 rescue, PrP UTR inh, BJeLR viability)
O=[N+]([O-])c1ccc(CN2CCOCCOCCN(Cc3ccc([N+](=O)[O-])cc3Cl)CCOCC2)c(Cl)c1	none (no result: Y pestis TopoI, PfHsp40 rescue, PrP UTR inh, CCHFV vOTU inh, BJeLR viability)
COC(=O)c1ccc2cc(OC)cc([N+](=O)[O-])c2n1	PfHsp40 rescue 37 (no result: BJeLR viability)
O=C1C=C(c2cccc3c2Oc2ccccc2S3)C[C@@H](c2ccc3c(c2)OCO3)C1	none (no result: Y pestis TopoI, PfHsp40 rescue, PrP UTR inh, BJeLR viability)
O=C(NCCCNCc1ccccc1)c1ccccn1	PrP UTR inh 61.5! | PrP UTR cherry inactive
COc1ccc(C(=O)Nc2nc3ccccc3s2)c(OC)c1	PrP UTR inh 94.5, BJeLR viability 53.4 | PrP UTR cherry 94.9
O=C(Nc1ccc2nn(-c3ccccc3)nc2c1)c1cccnc1	PfHsp40 rescue 115 (no result: BJeLR viability)
Nc1ccc(C2=Nc3cccc4cccc(c34)N2)cc1	none
Cc1ccc(N=Cc2c(C)[nH]n(-c3nc4ccccc4[nH]3)c2=O)cc1	BJeLR viability 103
Cc1ccc(/C=N/Nc2ccc(C(=O)O)cc2)s1	PfHsp40 rescue 123.1, PrP UTR inh 63.3 | PrP UTR cherry 53.5
CC1CC(C)CN(S(=O)(=O)c2ccc(C(=O)NCCCn3ccnc3)cc2)C1 (stereo not drawn)	BJeLR viability 109 (no result: CCHFV vOTU inh, PrPC TRFRET)
CCOC(=O)CSc1nc2cc3c(cc2cc1C)OCO3	none

From PubChem BioAssay
